Mtb FBA inh: Mtb FBA enzyme inhibitors, primary screen, biochemical, fluorescence, strain H37Rv. Fructose-bisphosphate aldolase (Mycobacterium tuberculosis (strain ATCC 25618 / H37Rv)), …. purified M. tuberculosis FBA, fluorescence read-out. inhibition, % at 1 µM. 2.3% of 360,000 active. AID 588726, 2011;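 also: 0% = vehicle and 100% = reference inhibitor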
Target sequence (P9WQA3 whole entry, looked up): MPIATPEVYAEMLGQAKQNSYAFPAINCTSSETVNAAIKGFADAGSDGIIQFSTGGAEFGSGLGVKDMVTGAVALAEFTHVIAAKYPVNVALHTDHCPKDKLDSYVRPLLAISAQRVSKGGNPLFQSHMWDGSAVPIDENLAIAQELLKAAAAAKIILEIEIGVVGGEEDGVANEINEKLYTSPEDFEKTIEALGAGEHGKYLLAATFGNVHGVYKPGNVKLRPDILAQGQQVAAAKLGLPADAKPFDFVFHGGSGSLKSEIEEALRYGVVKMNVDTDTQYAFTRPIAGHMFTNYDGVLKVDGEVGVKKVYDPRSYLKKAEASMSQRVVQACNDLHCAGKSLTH
Mtb BioA inh: M. tuberculosis BioA enzyme inhibitors, primary screen, biochemical, plate reader, single point, HTS; purified M. tuberculosis BioA enzyme; inhibition, % at 9.99 µM; 0.096% of 360,000 active; AID 602481, 2012; in the data active = inhibition above about 40%
Vc quorum ag: inducers of Vibrio cholerae quorum light production without autoinducers, primary screen, BH1578 luxS cqsA deficient, single point; V. cholerae BH1578 lux reporter, luminescence, 6 h; activation, % at 18.7 µM; 0.16% of 350,000 active; in the data active = activation mostly above about 9.7%, no sharp cut-off
GDH-TPI counter-1: GDH-TPI coupling enzyme inhibitors, primary screen, artefact control for M. tuberculosis FBA inhibitor project, biochemical, absorbance, full deck; GDH-TPI coupled enzyme counterscreen, NADH absorbance; inhibition, % at 4.8 µM; 1.2% of 360,000 active; AID 588335, 2011; in the data active = inhibition above about 30%;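 also: 0% = DMSO wells and 100% = wells lacking the enzyme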
Mtb FBA inh conf: M. tuberculosis aldolase blockers, biochemical, fluorescence, strain H37Rv, confirmation; shares compounds with Mtb FBA inh; purified M. tuberculosis FBA, fluorescence read-out; inhibition, % at 1 µM; 78% of 5,600 active; AID 651616, 2012;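 also: 0% = vehicle wells and 100% = reference inhibitor wells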
GDH-TPI counter-2: GDH-TPI coupling enzyme inhibitors, artefact control for M. tuberculosis FBA inhibitor project, biochemical, fluorescence, high throughput; shares compounds with Mtb FBA inh; GDH-TPI coupled enzyme counterscreen; inhibition, % at 1 µM; 81% of 5,600 active; in the data active = inhibition above about 10%
The depositor's hits bear a star; i = inactive; nt = no result shown; + = active, no number. The list is not random: actives were taken first. Their share in the collection is about 3%. Rule as the data show it, unless noted: active = inhibition above about 27%; inactive = the rest.

SMILES	Mtb FBA inh	Mtb BioA inh	Vc quorum ag	GDH-TPI counter-1	Mtb FBA inh conf	GDH-TPI counter-2
CC(C)(O)[C@H](O)Cc1cc2ccc(=O)oc2cc1O[C@@H]1O[C@H](CO)[C@@H](O)[C@H](O)[C@H]1O	6	-3	i	13	nt	nt
C[C@@H]1CCCCO[C@H](CN(C)Cc2ccc(C(=O)O)cc2)[C@@H](C)CN([C@@H](C)CO)C(=O)c2cc(NC(=O)CCC(F)(F)F)ccc2O1	nt	0	nt	nt	nt	nt
CCOC(=O)NN1C(=O)c2ccccc2NC1c1cccs1 (stereo unspecified)	31*	0	0	15	82*	70*
CN(C)C(=O)[C@H]1[C@H](CO)[C@H]2Cn3c(ccc(-c4ccccc4F)c3=O)[C@H]2N1C(=O)c1cnccn1	nt	-2	nt	nt	nt	nt
COc1cccc(CNC(=S)Nc2ccc3c(c2)c(=O)n(C)n3Cc2ccccc2)c1	56*	1	0	6	68*	44*
C[C@@H]1CN([C@H](C)CO)C(=O)c2cc(C#CC3(O)CCCC3)cnc2O[C@H]1CN(C)Cc1cccnc1	nt	-4	nt	nt	nt	nt
CCC1(CC)Cc2ccccc2-c2nc(CN(C)C)[nH]c(=O)c21	0	0	i	15	nt	nt
N=c1c(C(=O)NC2CCCCC2)cc2c(=O)n3ccccc3nc2n1CCc1ccccc1	47*	0	i	-5	5	4
COC(=O)c1cc(=O)nc2sc(-c3cccs3)nn12	35*	-2	i	29	6	0
COc1ccc(C2NN=C(c3ccc(C)cc3)S2)cc1 (stereo unspecified)	11	2	-18	5	nt	nt
CCCc1cc(=O)oc2cc(C)cc(OC(C)C(=O)NCC3CCC(C(=O)O)CC3)c12 (stereo unspecified)	69*	-1	0	-5	70*	46*
COc1ccc(CN(C)C[C@H]2OCCCC[C@@H](C)Oc3ccc(NS(=O)(=O)c4ccccc4)cc3C(=O)N([C@@H](C)CO)C[C@H]2C)cc1	nt	1	nt	nt	nt	nt
COc1ccc(-c2oc3ccccc3c(=O)c2OCC(=O)O)cc1	98*	nt	-1	35*	+	163*
CCCc1cc(=O)oc2cc(C)cc(OCC(=O)NC(Cc3ccc(Cl)cc3)C(=O)O)c12 (stereo unspecified)	70*	0	-1	5	3	0
COc1ccccc1-c1cnc2c(c1)C(=O)N([C@@H](C)CO)C[C@H](C)[C@H](CN(C)Cc1ccc(F)cc1)O2	nt	1	nt	nt	nt	nt
Cc1cc(N2CCOCC2)nc2ccc(NC(=O)CCC(=O)N3CCN(c4ccccc4)CC3)cc12	14	1	0	1	nt	nt
COc1ccc(OC)c(/C=N/NC(=O)CN2CCSCC2)c1	85*	4	0	16	77*	66*
CSc1nc(NCC(C)C)c2c3c(sc2n1)CN(C)CC3	49*	16	-1	10	59*	57*
CC(Oc1cc2oc(=O)c3c(c2cc1Cl)CCCC3)C(=O)NCc1cccnc1 (stereo unspecified)	3	9	0	6	nt	nt
Cc1cccn2c(=O)c3cc(C(=O)NC4CCCCC4)c(=N)n(Cc4ccc(F)cc4)c3nc12	31*	0	0	-1	+	+
Cc1nc(CS(=O)(=O)c2ccc(Cl)cc2)cc(Sc2ccccc2Cl)n1	31*	nt	2	3	110*	98*
O=c1[nH]cccc1-c1nc2cc(Cl)ccc2n1Cc1ccccc1	77*	-1	-2	1	5	-2
C/C=C/c1ccc2c(c1)O[C@@H](CN(C)C(=O)COC)[C@@H](C)CN([C@H](C)CO)S2(=O)=O	nt	6	nt	nt	nt	nt
COc1ccc(CNC(=O)C[C@@H]2CC[C@@H](NC(=O)c3ccc4c(c3)OCO4)[C@H](CO)O2)cc1	nt	-1	nt	nt	nt	nt
COc1ccc(-n2c(C)cc3cc(OC(C)=O)ccc32)cc1	58*	1	i	5	68*	49*
SMILES	Mtb FBA inh	Mtb BioA inh	Vc quorum ag	GDH-TPI counter-1	Mtb FBA inh conf	GDH-TPI counter-2
CCCn1c(-c2cccs2)nc2ccccc21	74*	0	i	20	+	174*
COc1ccccc1C(=O)NCCCNc1nc2cc(C)cc(C)c2cc1C#N	42*	-3	0	-4	+	146*
CCCCn1c(NC(=O)c2ccc(Br)o2)c(C(=O)OCC)c2nc3ccccc3nc21	58*	nt	i	11	+	179*
COc1ccc2c(c1)C1OCCC1C(c1ccco1)N2 (stereo unspecified)	93*	-1	-1	44*	96*	67*
O=C(CSc1cn[nH]n1)Nc1ccc(O)c(C(=O)O)c1	31*	1	0	-7	2	2
Cc1cc(OCC(=O)N2CCC(C(=O)O)CC2)c2c3c(c(=O)oc2c1)CCCC3	77*	1	-1	6	131*	82*
O=C1NC(=O)c2c(NC(=O)C3CCCO3)cccc21 (stereo unspecified)	36*	-1	1	16	97*	88*
Cc1ccc(S(=O)(=O)N(C)C[C@@H]2Oc3c(cccc3N(C)C)C(=O)N([C@@H](C)CO)C[C@H]2C)cc1	nt	1	nt	nt	nt	nt
Cc1nn(-c2ccccc2)c(Cl)c1/C=N/NC(=O)c1cccnc1	0	nt	0	9	nt	nt
Nc1ncccc1C(=O)OCC(=O)N1CCN(S(=O)(=O)c2ccc(Cl)cc2)CC1	62*	1	i	23	9	-4
COc1ccc2c(C)c(CC(=O)N3C[C@H]4C[C@@H](C3)c3cccc(=O)n3C4)c(=O)oc2c1	111*	-1	0	11	146*	104*
COc1ccccc1Nc1nc(NCCO)nc(N)c1[N+](=O)[O-]	-6	-1	i	14	nt	nt
C[C@@H]1CN([C@@H](C)CO)C(=O)Cc2cc(NS(=O)(=O)c3cn(C)cn3)ccc2O[C@H]1CN(C)Cc1ccc(Cl)c(Cl)c1	nt	1	nt	nt	nt	nt
C[C@H]1CN([C@@H](C)CO)C(=O)c2cccc(NC(=O)C3CCCCC3)c2O[C@H]1CN(C)C	nt	2	nt	nt	nt	nt
COc1cccc(CC(=O)Nc2ccc3c(c2)c(=O)n(C)n3-c2ccc(C(C)(C)C)cc2)c1	6	-1	-5	6	nt	nt
CCCOC(=O)c1ccc(Oc2coc3c(CN(CC)CC)c(O)ccc3c2=O)cc1	55*	nt	0	22	16	12*
Cc1cc2nnc(SC(C)C#N)n2c2ccccc12 (stereo unspecified)	3	3	-17	10	nt	nt
CCOc1ccc2[nH]c3c(NCC(C)C)ncnc3c2c1	77*	nt	i	1	126*	110*
CCC(=O)N(C)C[C@@H]1Oc2cc(-c3ccc(OC)cc3)ccc2S(=O)(=O)N([C@H](C)CO)C[C@@H]1C	nt	1	nt	nt	nt	nt

Screening results as filed in PubChem.
